In publication PMC7819943, “Rice protein-binding microarrays: a tool to detect cis-acting elements near promoter regions in rice”:
Over roughly 68,000 sequences, “fluorescence intensity (a.u.)” has its median near 9,100; the highest 2% begin near 16,000. For the sample, the highest values were picked, then their nearest neighbours and some sequences at random.

molecular target: OsWRKY34 (Oryza sativa, UniProt Q0JBA9 1-250); test: protein-binding microarray (RPBM); PBS, 2% BSA, 51.3 ng/ul salmon testes DNA, 50 uM zinc acetate, 200 nM TF, 25 C, 1 h; high values mean tight binding; conditions: protein: recombinant; tags: N-terminal polyhistidine and DsRed monomer fusion (pET32a); label: CyDye5-dUTP incorporated in the synthesized complementary strand; 3' TTTTT single-stranded linker to array surface; dsDNA, one strand shown
In short: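 Transcription factors, each fused N-terminally to a polyhistidine tag and DsRed, were expressed in E. coli BL21-CodonPlus and purified on Ni–NTA. A custom Agilent array was made double-stranded by primer extension with Cy5-dUTP and blocked with 2% BSA. It was incubated with 200 nM protein in PBS, 2% BSA, salmon testes DNA and 50 µM zinc acetate at 25 °C for 1 h, then washed. The binding signal is per-feature fluorescence intensity (arbitrary units) read on an Axon 4000B scanner.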

Sequence of OsWRKY34 (Q0JBA9 entry or part of it): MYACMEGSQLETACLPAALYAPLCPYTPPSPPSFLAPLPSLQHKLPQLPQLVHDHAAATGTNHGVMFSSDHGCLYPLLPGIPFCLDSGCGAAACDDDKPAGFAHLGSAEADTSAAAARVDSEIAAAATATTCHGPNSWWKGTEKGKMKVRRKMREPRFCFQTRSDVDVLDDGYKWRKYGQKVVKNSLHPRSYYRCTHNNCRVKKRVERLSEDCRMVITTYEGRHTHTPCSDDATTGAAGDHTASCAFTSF

First: CTCCCTCCCACTCCCCTTTTCGTAATTCCTTCCGCGCTTTCGGAGTCACCTAGTGCAG
Second: TACTCTCTCTGTCCCCTTTTGTTTTTTTTCCTGTATACTGCGGAGTCACCTAGTGCAG
The binding signal of the first is lower: 8150 fluorescence intensity (a.u.) for the first, 8690 fluorescence intensity (a.u.) for the second.

Compared with “ATCACCTTCACGTTCCGAGATGTGGCACGAATCCCGAGGACGGAGTCACCTAGTGCAG”, “AATCGCTTTCTCTCTCTTCTTCCTTGCTCTCTCATACAACCGGAGTCACCTAGTGCAG” is higher in binding signal: 8070 fluorescence intensity (a.u.) for the first, 10200 fluorescence intensity (a.u.) for the second.

First: TCGTTTGATGCGATTTCGGCGGCGATCACCACCACCACCACGGAGTCACCTAGTGCAG
Second: ATATACAGATTTCGATCGGCGACGTTAGTGATCAGCTGGGCGGAGTCACCTAGTGCAG
The binding signal of the first is lower: 8160 fluorescence intensity (a.u.) for the first, 35200 fluorescence intensity (a.u.) for the second.

Compared with “GAAGCTGGGTTATACTTTCACCATTTTTTTACTCGATCGACGGAGTCACCTAGTGCAG”, “AGGATTTTTTTTTTGTCAACGTATTTCTATTACCTGCTGTCGGAGTCACCTAGTGCAG” is higher in binding signal: 8460 fluorescence intensity (a.u.) for the first, 9630 fluorescence intensity (a.u.) for the second.

First: TCTGTTATATTTACTATCCATACTATACGTGTAAATTTTACGGAGTCACCTAGTGCAG
Second: TATTCTTTCTCACGTAACGATTTTTTTTCATCATTAAGTTCGGAGTCACCTAGTGCAG
The binding signal of the first is higher: 10200 fluorescence intensity (a.u.) for the first, 8230 fluorescence intensity (a.u.) for the second.

Compared with “CTAGTCCTTCGTTTGAGTCCTTATATAACATTGATAGTACCGGAGTCACCTAGTGCAG”, “ATTTTTTAAGTGTACGTTGTTGTTGACTTTTTTTATTAACCGGAGTCACCTAGTGCAG” is higher in binding signal: 8500 fluorescence intensity (a.u.) for the first, 14400 fluorescence intensity (a.u.) for the second.

First: GTCCTTAACGACGTCGTTGACTTTTCACATAACATTATACCGGAGTCACCTAGTGCAG
Second: TATATTTTAATATTTTAATGTATGACGTCGTTGACTTTTTCGGAGTCACCTAGTGCAG
The binding signal of the first is higher: 17300 fluorescence intensity (a.u.) for the first, 13800 fluorescence intensity (a.u.) for the second.

Compared with “CCGTATTTTAATGCACGACACCTTTGACTTTTTGATAAACCGGAGTCACCTAGTGCAG”, “TCCGTATTTTAATTAACGACGTCGTTGACTTTTTAACCACCGGAGTCACCTAGTGCAG” is higher in binding signal: 9990 fluorescence intensity (a.u.) for the first, 24200 fluorescence intensity (a.u.) for the second.

Going from “AGTCTTTTTTCATCACATTAACCTATTATACACACATAACCGGAGTCACCTAGTGCAG” to “CCGTATTTTAATATATGACGTCGTTGACTTTTTAACCAACCGGAGTCACCTAGTGCAG”, the binding signal rises from 9110 fluorescence intensity (a.u.) to 27300 fluorescence intensity (a.u.).

Going from “CTACCTCTATATTTTAATTTTAATGTATGACGTCGTTGACCGGAGTCACCTAGTGCAG” to “TATTTACTTTATTTCCTCCATTTATGTCGTTTTAGTTTTGCGGAGTCACCTAGTGCAG”, the binding signal falls from 11100 fluorescence intensity (a.u.) to 9590 fluorescence intensity (a.u.).

Going from “CCTCCTTTGTTCTTGCTCCTCTTTGCACGCAAAGAATCGGCGGAGTCACCTAGTGCAG” to “TTGTTGTTTTTCGGTACTGTTGATTGAATTAGTGTTATGTCGGAGTCACCTAGTGCAG”, the binding signal falls from 9110 fluorescence intensity (a.u.) to 8120 fluorescence intensity (a.u.).

Going from “ACCTGACTAGCAAGCAACAATCATGTAACTTTTCACCTTTCGGAGTCACCTAGTGCAG” to “TCCCAGCAAATGCAACGCTCGTACTCCTCGCATCAACAGCCGGAGTCACCTAGTGCAG”, the binding signal rises from 8070 fluorescence intensity (a.u.) to 8210 fluorescence intensity (a.u.).

Compared with “TTGTTTCCTATACTTCCTACCAAATGTTCTGATTTTACTGCGGAGTCACCTAGTGCAG”, “GTTATAGCGCATCTATCAATCGTACTAAATTTCATTGTCCCGGAGTCACCTAGTGCAG” is lower in binding signal: 9520 fluorescence intensity (a.u.) for the first, 8450 fluorescence intensity (a.u.) for the second.

Compared with “GTCATACCACCTTACTTTTTACGTTTGAATCACCATTCTACGGAGTCACCTAGTGCAG”, “ATGGTGGGCTTGTATTGTCCTGCAGTCCTGCTTGTTTTACCGGAGTCACCTAGTGCAG” is lower in binding signal: 10900 fluorescence intensity (a.u.) for the first, 10700 fluorescence intensity (a.u.) for the second.

First: TTCCTTTTTTTACGTGGCAACAGTTAGGGGTGGGCATTCGCGGAGTCACCTAGTGCAG
Second: CGATGAGGAGGAGGAGGGGCAACAGTGTTAGGGTGGATTTCGGAGTCACCTAGTGCAG
The binding signal of the first is higher: 18400 fluorescence intensity (a.u.) for the first, 12100 fluorescence intensity (a.u.) for the second.

First: TGATAGTGGTGGGGTGGTATTGGTCCTAGCTTTGTACTCCCGGAGTCACCTAGTGCAG
Second: GGTGGTTGGGTACTTGGGTTGGGTTTGGGTTTTTAGGTTTCGGAGTCACCTAGTGCAG
The binding signal of the first is lower: 18700 fluorescence intensity (a.u.) for the first, 29100 fluorescence intensity (a.u.) for the second.

First: GGTTTGTTTGTCAACCTCGGGGTGGTTGGGTACTTGGGTTCGGAGTCACCTAGTGCAG
Second: ACTAGTGAAGTGTTGCCCGTTGGGTTTGGTGGAGTTTGAACGGAGTCACCTAGTGCAG
The binding signal of the first is higher: 11000 fluorescence intensity (a.u.) for the first, 8200 fluorescence intensity (a.u.) for the second.

First: TGTTGGGTTGGGTTGGGTTGGGTTGGGTCCGTCCGATGAACGGAGTCACCTAGTGCAG
Second: CTGGTTGGTAGGTACTTGCTTGATTAGATTGGGTTTGGTTCGGAGTCACCTAGTGCAG
The binding signal of the first is higher: 24200 fluorescence intensity (a.u.) for the first, 11500 fluorescence intensity (a.u.) for the second.

Compared with “ATGTTTGTTTGGTTGACTGCACTTGGTCCGACGGATGAAACGGAGTCACCTAGTGCAG”, “CAGTTAGGGGTGGGCATTCGGTCAGACCGAAAAATTCGGTCGGAGTCACCTAGTGCAG” is higher in binding signal: 8720 fluorescence intensity (a.u.) for the first, 15500 fluorescence intensity (a.u.) for the second.

First: TATTGGGTGCTTTTGTCCTCAGGTGTGGTATATAGGTACCCGGAGTCACCTAGTGCAG
Second: AGGCCATCATCACTTTAGTCTTATTTTCGTCACCATCATCCGGAGTCACCTAGTGCAG
The binding signal of the first is lower: 8060 fluorescence intensity (a.u.) for the first, 10300 fluorescence intensity (a.u.) for the second.

Going from “CTACTTATCATCCATTTAAACATGCTACTAGTCATTCTTCCGGAGTCACCTAGTGCAG” to “CGTTGGATAATCTCTAGTACATGTATATACATTTGGCTCTCGGAGTCACCTAGTGCAG”, the binding signal falls from 10200 fluorescence intensity (a.u.) to 8220 fluorescence intensity (a.u.).

Going from “CTGCCACGTCACATTTGCCGCCCTCTGGGAGGGCGATTTTCGGAGTCACCTAGTGCAG” to “AAACAGGTCACTACTATCCTCCATATATATATATTTTAGACGGAGTCACCTAGTGCAG”, the binding signal rises from 8580 fluorescence intensity (a.u.) to 9110 fluorescence intensity (a.u.).

First: AGAACTAGAAGACCACACGCTGTCTCACTTGTTGCAAAATCGGAGTCACCTAGTGCAG
Second: TCTCTCTTTCTTTCTATTTTTCTTTTCAGTCAGGTTAGTACGGAGTCACCTAGTGCAG
The binding signal of the first is lower: 8050 fluorescence intensity (a.u.) for the first, 11000 fluorescence intensity (a.u.) for the second.

First: CATCGATCGCACTAGTGTCGCTCTCTGGAAGTAATAGCCTCGGAGTCACCTAGTGCAG
Second: ATTAACAGCCTAGCTAGCTAGTGATCAGTGTTGACCGTTGCGGAGTCACCTAGTGCAG
The binding signal of the first is lower: 8110 fluorescence intensity (a.u.) for the first, 8200 fluorescence intensity (a.u.) for the second.

Going from “AGGAGATGCGGTAGTTTTTTTGGTACTGCGTGCGGTGGGGCGGAGTCACCTAGTGCAG” to “GTTTGCATGTTAAGCTTTAGGATTTGGTGGGTTATAATTTCGGAGTCACCTAGTGCAG”, the binding signal rises from 8400 fluorescence intensity (a.u.) to 10800 fluorescence intensity (a.u.).

Going from “TGGTACTGCGTGCGGTGGGGTAGGAGTAGGAGGTTTCTTTCGGAGTCACCTAGTGCAG” to “GAAAACCTAGGGTTAGGTTTGGTGGGGTTGGCAGCTTTCGCGGAGTCACCTAGTGCAG”, the binding signal falls from 16600 fluorescence intensity (a.u.) to 16400 fluorescence intensity (a.u.).

Compared with “AGGTGGGGAGCGGCGGACTCGCGGTTGGGTTTGTGTGGTTCGGAGTCACCTAGTGCAG”, “GTTTCTTGGTCGTGGGGTCGAGGAGGTGGTGGGTGGTGGTCGGAGTCACCTAGTGCAG” is higher in binding signal: 14200 fluorescence intensity (a.u.) for the first, 14800 fluorescence intensity (a.u.) for the second.

First: CTTCTTCTTCTTCTTCTTCTTGGTCCGGAGAGAGTAGAGACGGAGTCACCTAGTGCAG
Second: GGGTACAGGGGTGGGGACTTGGGTGTGTTGTGGTGGTTACCGGAGTCACCTAGTGCAG
The binding signal of the first is lower: 8090 fluorescence intensity (a.u.) for the first, 12400 fluorescence intensity (a.u.) for the second.

First: GGTGTTAGCTTTAGGTTTTGGTGTTTGGTTGGGTAATTTTCGGAGTCACCTAGTGCAG
Second: TAGAGTGGTTGGTTGGGTACTTGGGTTGGGTTGGGTGGTCCGGAGTCACCTAGTGCAG
The binding signal of the first is lower: 17300 fluorescence intensity (a.u.) for the first, 24300 fluorescence intensity (a.u.) for the second.

Going from “GGTGGGGTTGGCAGCTTTCGTGCTTGGTCAACCGGGCATGCGGAGTCACCTAGTGCAG” to “GTGTTTGGTTGGGTAATTTTGCAGGTGTTGCTCGTCAATTCGGAGTCACCTAGTGCAG”, the binding signal rises from 8520 fluorescence intensity (a.u.) to 10200 fluorescence intensity (a.u.).
